Results filed as inconclusive are left out. Activity calls are given as the source filed them. The calls were made as follows: active = hit-call score of the fitted dose curve at least 0.9, where 1 is the maximum; inconclusive = response in the unintended direction; inactive = score below 0.9.
experiment: Tanguay_ZF_120hpf_NC_legacy: (Legacy) Oregon State University Tanguay Lab 120 Hour Post-fertilization zebrafish Assay for Notochord and Tail Malformation (AID 2283656)
Procedure: Tanguay_ZF_120hpf_legacy is a whole embryo, multiplexed endpoint assay using zebrafish larvae exposed for 120 hours post fertilization on a 96-well plate.Tanguay_ZF_120hpf_NC_legacy is one of one assay component(s) measured or calculated from the Tanguay_ZF_120hpf_legacy assay. It is designed to make measurements of zebrafish development as detected with brightfield microscopy of developing zebrafish embryos.Data from the assay component Tanguay_ZF_120hpf_NC_legacy was analyzed into 1 assay endpoints. This assay endpoint, Tanguay_ZF_120hpf_NC_legacy, was analyzed in the positive analysis fitting direction relative to DMSO as the negative control and baseline of activity. Using a type of morphology reporter, gain-of-signal activity can be used to understand changes in developmentals as they relate to the whole embryo. To generalize the intended target to other relatable targets, this assay endpoint is annotated to the zebrafish development intended target family, where the subfamily is embryonic notochord morphogenesis.
Zebrafish husbandry: Tropical 5D wild-type adult zebrafish were housed in at an approximate density of 1000 per 100 gallon tank at the Sinnhuber Aquatic Research Laboratory, Oregon State University, Corvallis, OR. Each tank was kept at standard laboratory conditions of 28C on a 14-h light/10-h dark photoperiod in fish water consisting of reverse osmosis water supplemented with a commercially available salt (Instant Ocean). Spawning funnels were placed into the tanks the night prior, and embryos were collected and staged. To increase bioavailability, the chorion was enzymatically removed using pronase (63.6mg/ml, >/= 3.5U/mg, Sigma-Aldrich: P5147) at 4 hours post fertilization (hpf) using a custom automated dechorionator.Chemical exposures: Six hpf dechorionated embryos were placed 1 embryo per well in a 96-well plate prefilled with 90 ul of EM using automated embryo placement systems (AEPS). Ten microliters of each row of dilution plate 2 was added to 2 exposure plates. The final DMSO concentration used was 0.64% (vol/vol). Thirty-two embryos were also exposed to 5uM trimethyltin chloride (positive control). Plates were sealed to prevent evaporation and foil covered to reduce light exposure and kept in a 28C incubator. Embryos were statically exposed until 120 hpf. At 24 hpf, embryos were assessed for photomotor response using a custom photomotor response analysis tool (PRAT) and for developmental toxicity endpoints (MO24: mortality at 24 hpf, DP: developmental progression, SM: spontaneous movement, and NC: notochord distortion). At 120 hpf, locomotor activity was measured using Viewpoint Zebralab and assessed for 18 endpoints. Zebrafish acquisition and analysis program (ZAAP), a custom program designed to inventory, acquire, and manage zebrafish data, was used to collect developmental endpoints as either present or absent (i.e., binary responses were recorded). If mortality occurred for an embryo (at either 24 or 120 hpf), the non-mortality endpoints were not measured.

**Q.** For `CCCCCCC(CCCCCCCCCCC(=O)OCC(COC(C)=O)OC(C)=O)OC(C)=O` (stereo not given), which outcome is on record?
**A.** The outcome was “inactive”.

**Q.** Which outcome does the source give for `COc1ccc(C(=O)Nc2nc3ccccc3c(NCc3ccccc3)c2C#N)cc1` here?
**A.** Its outcome is “inactive”.

**Q.** With `O=C(Oc1ccccc1)c1cccc(C(=O)Oc2ccccc2)c1` as the compound, how does the outcome read?
**A.** The outcome was “inactive”.

**Q.** For `S=c1[nH]c2ccccc2s1`, which AC50 is on record?
**A.** Its AC50 is 51.8 µM (active).

**Q.** Which outcome does the source give for `CN(C)CCCN1c2ccccc2Sc2ccc(Cl)cc21` here?
**A.** The outcome was “inactive”.

**Q.** For `Nc1nc(Cl)nc2c1ncn2[C@H]1C[C@H](O)[C@@H](CO)O1`, which outcome is on record?
**A.** The outcome was “inactive”.

**Q.** For `O=C1c2c(O)cccc2Cc2cccc(O)c21`, which outcome is on record?
**A.** The outcome was “inactive”.

**Q.** With `NC=O` as the compound, how does the outcome read?
**A.** Its outcome is “inactive”.

**Q.** With `CC(N)=O` as the compound, how does the outcome read?
**A.** Its outcome is “inactive”.

**Q.** With `NC(=Nc1ccccc1)Nc1ccccc1` as the compound, how does the outcome read?
**A.** Its outcome is “inactive”.

**Q.** Which outcome does the source give for `CCCCCCCCCCCCCCOS(=O)(=O)O` here?
**A.** The outcome was “inactive”.

**Q.** With `CC(=O)OCC(COC(C)=O)OC(C)=O` as the compound, how does the outcome read?
**A.** The outcome was “inactive”.

**Q.** For `CC(C)c1cccc(C(C)C)c1NC(=O)NS(=O)(=O)c1cc(C(C)(C)O)co1`, which outcome is on record?
**A.** Its outcome is “inactive”.

**Q.** For `CC(=O)[C@@]1(O)CC[C@H]2[C@@H]3CCC4=CC(=O)CC[C@]4(C)[C@H]3CC[C@@]21C`, which outcome is on record?
**A.** The outcome was “inactive”.

**Q.** With `Nc1nc(=S)c2[nH]cnc2[nH]1` as the compound, how does the outcome read?
**A.** The outcome was “inactive”.

**Q.** With `C#CC(O)C(CC)CCCC` (stereo not given) as the compound, how does the outcome read?
**A.** Its outcome is “inactive”.

**Q.** With `COC(=O)CCC(=O)OC` as the compound, how does the outcome read?
**A.** The outcome was “inactive”.

**Q.** For `CCc1nc(N)nc(N)c1-c1ccc(Cl)cc1`, which outcome is on record?
**A.** Its outcome is “inactive”.

**Q.** With `O=C1NC(=O)C(c2ccccc2)(c2ccccc2)N1` as the compound, how does the outcome read?
**A.** Its outcome is “inactive”.

**Q.** For `O=C(O)CC(O)(CC(=O)O)C(=O)O`, which outcome is on record?
**A.** The outcome was “inactive”.

**Q.** With `CC(=O)O` as the compound, how does the outcome read?
**A.** Its outcome is “inactive”.

**Q.** For `CC1(C)C(=O)NC(=O)N1CO`, which outcome is on record?
**A.** The outcome was “inactive”.

**Q.** Which outcome does the source give for `Cc1cc(Cc2ccc(N)c(C)c2)ccc1N` here?
**A.** Its outcome is “inactive”.

**Q.** With `O=C(N[C@@H](c1ccccc1)[C@@H]1CCCCN1)c1cccc(C(F)(F)F)c1Cl` as the compound, how does the outcome read?
**A.** Its outcome is “inactive”.

**Q.** For `CCOCCOCCO`, which outcome is on record?
**A.** Its outcome is “inactive”.

**Q.** For `CC(C)(C)c1ccccc1`, which outcome is on record?
**A.** The outcome was “inactive”.

**Q.** For `C/C=C/C=C/C(=O)O`, which outcome is on record?
**A.** Its outcome is “inactive”.

**Q.** With `O=C1CCCCC1` as the compound, how does the outcome read?
**A.** Its outcome is “inactive”.

**Q.** With `CC(C)(O)c1ccc(CNC(=O)c2cccnc2Oc2ccc(F)cc2)cc1` as the compound, how does the outcome read?
**A.** Its outcome is “inactive”.

**Q.** Which outcome does the source give for `O=C(O)c1[nH]n(-c2ccc(S(=O)(=O)O)cc2)c(=O)c1N=Nc1ccc(S(=O)(=O)O)cc1` here?
**A.** Its outcome is “inactive”.

**Q.** For `O=Cc1ccccc1C=O`, which outcome is on record?
**A.** Its outcome is “inactive”.

**Q.** For `NC1CCCCC1`, which outcome is on record?
**A.** Its outcome is “inactive”.

**Q.** For `CC(C)c1cccc(C(C)C)c1`, which outcome is on record?
**A.** The outcome was “inactive”.

**Q.** For `OCC(CO)n1cnc(-c2ccc(F)cc2)c1-c1ccnc(Oc2ccccc2)n1`, which outcome is on record?
**A.** The outcome was “inactive”.

**Q.** For `CC(C)COC(=O)CCCCC(=O)OCC(C)C`, which outcome is on record?
**A.** The outcome was “inactive”.

**Q.** With `CO[C@@H]1COCC[C@@H]1N[C@@H]1CC[C@@](C(=O)N2CCc3ncc(C(F)(F)F)cc3C2)(C(C)C)C1` as the compound, how does the outcome read?
**A.** The outcome was “inactive”.

**Q.** With `C=CCCCCCCCCCCCC` as the compound, how does the outcome read?
**A.** The outcome was “inactive”.

**Q.** For `CN(C)CCCN(C)CCCN(C)C`, which outcome is on record?
**A.** The outcome was “inactive”.

**Q.** For `CCC(C)N(C)C(=O)c1cc2ccccc2c(-c2ccccc2Cl)n1` (stereo not given), which outcome is on record?
**A.** Its outcome is “inactive”.

**Q.** With `CCCC[C@H]1CN(CC2CCOCC2)C(=O)OC12CCN(C1(C)CCN(C(=O)c3c(C)ncnc3C)CC1)CC2` as the compound, how does the outcome read?
**A.** Its outcome is “inactive”.

Source: PubChem BioAssay (EPA / NIEHS)
